Source: PubChem BioAssay
Only some compounds are listed: those with a hit (about 8% of all), similar ones and a draw of the others.
RORg inh: qHTS for inhibitors of ROR gamma transcriptional activity. Potency, µM (top dose mostly 53.6 µM), inactives show top-dose activity change, negative = inhibition, actives largely listed as inhibitors. Nuclear receptor ROR-gamma (Mus musculus), P51450. actives 5.4% (n = 310,000). Drosophila S2 Gal4-RORgamma UAS-luciferase reporter, 20 h. AID 2551, 2010; further: potency means the concentration at half of the fitted maximal effect; nearly all actives have a fitted effect of over 60% in size
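Using a luciferase readout, inhibitors were identified by reduced reporter activity in Drosophila cells coexpressing a copper-inducible Gal4–ROR gamma fusion and UAS-driven Photinus luciferase, incubated 20 hr after 700 uM copper sulfate.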
Coupling enz: qHTS Assay for Inhibitors of Fructose-1,6-bisphosphate Aldolase from Giardia Lamblia: Coupling assay counterscreen | coupling enzyme system counterscreen, AmpLite Red fluorescence | activity change, negative = inhibition, % at 58.2 µM, hits read low | actives 0.67% (n = 290,000) | AID 2472, 2010; in the data active means activity change below about -30%
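Activity here indicates interference with the coupling reaction, not aldolase inhibition. Compounds at 57.5 uM final met coupling enzymes for 10 min at RT; substrate and AmpLite Red detection followed, with a 525/598 nm fluorescence read after 20 min.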
VP16 counter: VP16 counterscreen qHTS for inhibitors of ROR gamma transcriptional activity | Drosophila S2 Gal4-VP16 UAS-luciferase, luminescence, 20 h | Potency, µM (doses to about 53.6 µM), for inactives: at the top dose activity, negative = inhibition, actives largely listed as inhibitors | actives 3.5% (n = 310,000);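 further: Gal4-VP16 expression switched on by copper sulfate through the metallothionein promoter; potency means the concentration at half of the fitted maximal effect; nearly all actives have a fitted effect of over 50% in size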
ELG1 DNA repair: qHTS screen for small molecules that inhibit ELG1-dependent DNA repair in human embryonic kidney (HEK293T) cells expressing luciferase-tagged ELG1 | HEK293T ELG1-luciferase reporter, luminescence, 16 h; DNA damage induced by 5-fluorouridine | Potency, µM (highest dose often 46.1 µM), without a hit: at the top dose activity change, negative = inhibition, actives largely listed as inhibitors | actives 2.3% (n = 330,000) | AID 504467, 2011; further: potency means the concentration at half of the fitted maximal effect; nearly all actives have a fitted effect of over 55% in size
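Step one: seed 2,000 cells per well. Step two: pin-transfer compound or DMSO alongside 5-fluorouridine. Step three: incubate 16 hr, 37 °C, 5% CO2. Step four: add ONE-Glo, wait 30 min, read luminescence.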
TSHR antagonist: Antagonists of the Thyroid Stimulating Hormone Receptor: HTS campaign. TSHR-expressing cells, TSH-stimulated cAMP HTRF, 2 h; stronger effect = lower value. Thyrotropin receptor (Homo sapiens), P16473. actives 0.2% (n = 330,000). activity change, negative = inhibition, % at 11.5 µM;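 active means activity change below a set negative limit, meaning inhibition stronger than a set level, cut at about -70% in these data; inconclusive means activity change between two set negative limits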
Target sequence (P16473 whole entry, looked up): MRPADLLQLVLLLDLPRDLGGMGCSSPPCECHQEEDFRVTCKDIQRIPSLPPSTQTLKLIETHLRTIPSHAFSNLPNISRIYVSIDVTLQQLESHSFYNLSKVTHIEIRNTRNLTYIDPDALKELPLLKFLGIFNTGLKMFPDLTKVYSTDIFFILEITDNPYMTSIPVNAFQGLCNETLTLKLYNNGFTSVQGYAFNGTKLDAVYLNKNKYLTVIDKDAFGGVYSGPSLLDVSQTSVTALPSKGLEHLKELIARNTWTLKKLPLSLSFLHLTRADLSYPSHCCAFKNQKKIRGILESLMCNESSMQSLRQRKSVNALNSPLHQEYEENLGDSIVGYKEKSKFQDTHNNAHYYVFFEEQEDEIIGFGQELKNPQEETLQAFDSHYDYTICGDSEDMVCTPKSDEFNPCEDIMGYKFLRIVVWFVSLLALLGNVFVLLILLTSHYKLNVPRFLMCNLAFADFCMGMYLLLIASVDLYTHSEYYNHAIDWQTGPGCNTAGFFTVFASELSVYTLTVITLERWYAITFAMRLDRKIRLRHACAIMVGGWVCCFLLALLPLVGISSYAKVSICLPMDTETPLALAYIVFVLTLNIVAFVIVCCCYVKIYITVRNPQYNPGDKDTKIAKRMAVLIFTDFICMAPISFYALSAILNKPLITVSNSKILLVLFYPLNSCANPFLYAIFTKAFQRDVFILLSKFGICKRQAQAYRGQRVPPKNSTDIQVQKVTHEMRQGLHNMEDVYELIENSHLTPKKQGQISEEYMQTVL
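Inhibition of cAMP made by TSHR-expressing cells under TSH stimulation (4nM final, EC80; 2 h, 37 deg C) is quantified with a one-step lysis HTRF kit, anti-cAMP cryptate versus cAMP-d2.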
* marks the source's active call; other numbers are inactive results; ? = inconclusive; nt = no result given; [ ] = dose if it differs, or a comment. Unless noted, the call rests on the fitted dose curve; in most records, active means well fitted curve in the direction sought with a large enough effect; inconclusive means small, poorly fitted or top-dose-only effect, or another doubt; inactive means no such curve, though single readings can be large; an effect the other way counts as inactive or inconclusive. On the % scale 0 is the no-effect control and ±100 the full control effect.

SMILES | RORg inh | Coupling enz | VP16 counter | ELG1 DNA repair | TSHR antagonist
CCN(CC)c1ccc(/C=N/NC(=O)c2c(Cl)c(C)nn2C)cc1 | 5.62µM* | 1.1 | ? | ? | -5.9
COc1ccccc1NC(=O)NC1(C(=O)N2CCCCC2)CCCCC1 | -1.0% | -1.5 | -3.4% | -3.9% | -74.6*
O=C(NCCC(=O)N1CCN(c2ccccn2)CC1)c1ccc(Cl)cc1 | nt | nt | nt | -2.1% | -4.2
COc1ccc(/C(C)=N/NC(=S)Nc2cc(C)ccc2C)cc1 | 2.82µM* | -2.0 | 11.2µM* | -16.6% | -0.7
O=C(NCc1ccc2[nH]c3c(c2c1)CCCC3)N1CCOCC1 | -1.2% | -53.1* | -1.1% | ? | 7.0
c1ccc2sc(NCC3CCCO3)nc2c1 (stereo unspecified) | -42.3% | 1.1 | -8.4% | ? | 6.3
Cc1ccc(Cn2cc(/C=N/Nc3ccc([N+](=O)[O-])cn3)c3ccccc32)cc1 | 11.2µM* | 2.1 | 7.94µM* | -16.3% | -14.3
COc1ccc(NC(=O)C(=O)NCC(c2ccco2)N2CCc3ccccc3C2)cc1OC (stereo unspecified) | nt | nt | nt | -14.0% | 8.6
COCCNC(=S)NC12CC3CC(CC(C3)C1)C2 | 3.55µM* | -0.3 | 4.47µM* | -2.0% | -0.2
COc1ccccc1S(=O)(=O)Cc1ccc(C(=O)N2CCN(c3ccc(C)cc3)C(C)C2)o1 (stereo unspecified) | 36.3% | 2.2 | -11.9% | 20.6µM* | -4.9
Cc1cccc(-c2noc(-c3ccc(Cl)cc3[N+](=O)[O-])n2)c1 | 2.51µM* | -1.2 | 10µM* | ? | -3.2
CCOc1ccc(/C(O)=C2/C(=O)C(=O)N(CCCN3CCOCC3)C2c2ccc(C)cc2)cc1C (stereo unspecified) | 30.9% | 7.2 | -11.5% | -1.9% | 1.9
CO[C@]1(NC(=O)Cc2cccs2)C(=O)N2C(C(=O)O)=C(COC(N)=O)CS[C@H]21 | 1.4%[16.9 µM] | -0.1 | -3.6%[17 µM] | nt | nt
NCCCC[C@H](NC(=O)[C@@H]1CCCN1C(=O)[C@@H](N)CCCN=C(N)N)C(=O)N1CCC[C@H]1C(=O)N[C@@H](CCC(N)=O)C(=O)N[C@@H](CCC(N)=O)C(=O)N[C@@H](Cc1ccccc1)C(=O)O | 10.3% | 4.7 | 2.2% | nt | nt
CC1=NN(C(=O)c2ccccc2Cl)C(O)(c2cccnc2)C1 (stereo unspecified) | ? | 1.3 | ? | 1.8% | 7.9
CC(=O)Oc1ccc(-c2csc(Nc3ccc(S(N)(=O)=O)cc3)n2)cc1 | 10.2% | 3.8 | 8.9% | -9.3% | -11.7
Cc1ccc2c(c1)sc(=NC(=O)C1CC1)n2C | -26.4% | -0.3 | -7.1% | ? | -14.4
COc1ccc(S(=O)(=O)N2CCc3ccccc32)cc1C(=O)NCC(c1ccco1)N1CCCC1 (stereo unspecified) | nt | nt | nt | 18.9% | nt
O=C(NC(=S)Nc1nc2c(s1)CSc1ccccc1-2)c1ccccc1 | 15.8µM* | 4.9 | ? | 0.0% | -7.1
CCOC(=O)C1=C(COC(=O)/C=C/c2ccc(SC)cc2)NC(=O)NC1C (stereo unspecified) | nt | nt | nt | 10.3µM* | -2.7
Cc1ccc(S(=O)(=O)Nc2cc(-c3nn(C)c(=O)c4ccccc34)ccc2N2CCOCC2)cc1 | -27.7% | -0.1 | -1.0% | ? | -29.6
O=C(Nc1ccccc1)/C(=C/c1ccc(F)cc1)NC(=O)c1ccco1 | -37.8% | 2.5 | 7.9% | 0.4% | 5.0
COc1ccc(C(O)c2nc3ccccc3s2)cc1 (stereo unspecified) | 26.9% | 5.0 | 2.7% | 12.6% | -0.4
CCCN1C(=O)/C(=C\C=C2/Sc3ccccc3N2CC)SC1=S | -3.9% | 4.5 | 7.4% | 5.0% | 12.7
CCc1ccc2oc(-c3ccc(OC)cc3)cc(=Nc3cccc(C(=O)O)c3)c2c1 | ? | 2.1 | 11.2µM* | ? | -18.6
COc1cnc(-c2ccccn2)[nH]c1=O | -23.5% | -64.4* | -0.2% | ? | 0.5
COc1ccc(C(=O)Nn2c(SCC(=O)c3ccc(Cl)cc3)nc3ccccc3c2=O)cc1 | 11.2µM* | 3.9 | ? | ? | 26.4
O=C(Nc1ccc(Cl)cc1)[C@@H]1[C@@H]2C(=O)N(c3ccc(Cl)cc3)C(=O)[C@@H]2[C@H]2C=CC=NN21 | -23.2% | 1.3 | -5.6% | -6.0% | 8.0
CC(C)c1ccc(S(=O)(=O)N2CCC(C(=O)NCc3ccco3)CC2)cc1 | nt | nt | nt | -4.0% | 9.2
